Consider 34 targets from the supplement of paper PMC10849652.

Targets with a hit are over-represented here; the source holds about 7,900 in all. About 0.6% of all pairs of compound and target were hits.

Chain of UniProt P51812 (P51812 whole entry, looked up): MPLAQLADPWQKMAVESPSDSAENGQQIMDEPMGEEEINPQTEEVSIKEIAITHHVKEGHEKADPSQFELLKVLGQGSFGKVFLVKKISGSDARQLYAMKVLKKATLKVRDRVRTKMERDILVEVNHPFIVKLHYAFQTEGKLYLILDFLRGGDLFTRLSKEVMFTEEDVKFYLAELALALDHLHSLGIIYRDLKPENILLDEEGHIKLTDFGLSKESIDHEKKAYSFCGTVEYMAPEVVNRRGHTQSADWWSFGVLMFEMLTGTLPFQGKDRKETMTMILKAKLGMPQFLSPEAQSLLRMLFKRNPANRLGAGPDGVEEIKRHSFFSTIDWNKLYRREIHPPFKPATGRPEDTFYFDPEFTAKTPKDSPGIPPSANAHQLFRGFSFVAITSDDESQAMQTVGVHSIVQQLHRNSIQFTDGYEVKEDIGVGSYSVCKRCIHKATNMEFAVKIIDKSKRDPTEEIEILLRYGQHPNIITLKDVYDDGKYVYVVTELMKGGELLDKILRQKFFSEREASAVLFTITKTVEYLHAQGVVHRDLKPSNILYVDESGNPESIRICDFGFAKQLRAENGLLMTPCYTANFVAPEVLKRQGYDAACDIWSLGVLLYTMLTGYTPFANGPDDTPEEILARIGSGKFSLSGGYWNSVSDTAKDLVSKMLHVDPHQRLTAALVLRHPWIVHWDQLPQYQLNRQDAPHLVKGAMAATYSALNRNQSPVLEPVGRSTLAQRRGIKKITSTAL
Chain of UniProt P04049 (P04049 whole entry, looked up): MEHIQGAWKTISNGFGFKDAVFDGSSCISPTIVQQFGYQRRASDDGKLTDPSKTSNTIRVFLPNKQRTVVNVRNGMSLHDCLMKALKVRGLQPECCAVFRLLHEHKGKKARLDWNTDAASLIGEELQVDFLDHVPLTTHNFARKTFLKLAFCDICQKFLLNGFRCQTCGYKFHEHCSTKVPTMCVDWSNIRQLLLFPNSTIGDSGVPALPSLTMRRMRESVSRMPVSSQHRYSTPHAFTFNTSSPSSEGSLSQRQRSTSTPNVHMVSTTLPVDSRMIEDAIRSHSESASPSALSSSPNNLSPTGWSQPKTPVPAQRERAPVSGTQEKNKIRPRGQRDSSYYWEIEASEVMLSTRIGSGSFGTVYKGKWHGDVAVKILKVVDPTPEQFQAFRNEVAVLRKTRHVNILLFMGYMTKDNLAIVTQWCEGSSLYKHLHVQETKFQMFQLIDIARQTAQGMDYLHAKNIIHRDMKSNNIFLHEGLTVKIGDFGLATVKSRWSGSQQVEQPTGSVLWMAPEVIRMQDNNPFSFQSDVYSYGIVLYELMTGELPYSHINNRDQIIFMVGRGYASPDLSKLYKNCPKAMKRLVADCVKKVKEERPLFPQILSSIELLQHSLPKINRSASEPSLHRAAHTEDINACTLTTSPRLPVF
Chain of UniProt O15127 (O15127 whole entry, looked up): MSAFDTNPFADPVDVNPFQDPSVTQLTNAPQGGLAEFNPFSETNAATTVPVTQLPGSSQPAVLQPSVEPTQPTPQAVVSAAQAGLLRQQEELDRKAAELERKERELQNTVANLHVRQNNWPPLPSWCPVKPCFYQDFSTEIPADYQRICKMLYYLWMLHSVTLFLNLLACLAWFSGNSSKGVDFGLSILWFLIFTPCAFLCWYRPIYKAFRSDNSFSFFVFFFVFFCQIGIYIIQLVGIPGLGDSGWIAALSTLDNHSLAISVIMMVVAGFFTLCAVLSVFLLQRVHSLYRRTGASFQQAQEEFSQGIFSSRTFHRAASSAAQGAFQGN
Chain of UniProt Q9UKL0 (Q9UKL0 whole entry, looked up): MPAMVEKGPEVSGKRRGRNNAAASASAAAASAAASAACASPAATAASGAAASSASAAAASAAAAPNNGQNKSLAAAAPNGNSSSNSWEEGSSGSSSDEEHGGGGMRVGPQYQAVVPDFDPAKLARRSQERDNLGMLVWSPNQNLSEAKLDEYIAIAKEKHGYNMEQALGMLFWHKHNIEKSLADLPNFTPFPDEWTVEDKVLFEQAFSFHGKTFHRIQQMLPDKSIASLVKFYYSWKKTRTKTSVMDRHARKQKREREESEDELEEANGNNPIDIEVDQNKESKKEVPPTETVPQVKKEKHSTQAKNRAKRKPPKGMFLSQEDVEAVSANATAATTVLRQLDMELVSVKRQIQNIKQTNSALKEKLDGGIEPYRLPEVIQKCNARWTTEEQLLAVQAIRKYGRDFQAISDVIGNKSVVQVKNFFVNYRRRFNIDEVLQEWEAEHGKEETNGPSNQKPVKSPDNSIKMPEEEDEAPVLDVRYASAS
Chain of UniProt Q14498 (Q14498 whole entry, looked up): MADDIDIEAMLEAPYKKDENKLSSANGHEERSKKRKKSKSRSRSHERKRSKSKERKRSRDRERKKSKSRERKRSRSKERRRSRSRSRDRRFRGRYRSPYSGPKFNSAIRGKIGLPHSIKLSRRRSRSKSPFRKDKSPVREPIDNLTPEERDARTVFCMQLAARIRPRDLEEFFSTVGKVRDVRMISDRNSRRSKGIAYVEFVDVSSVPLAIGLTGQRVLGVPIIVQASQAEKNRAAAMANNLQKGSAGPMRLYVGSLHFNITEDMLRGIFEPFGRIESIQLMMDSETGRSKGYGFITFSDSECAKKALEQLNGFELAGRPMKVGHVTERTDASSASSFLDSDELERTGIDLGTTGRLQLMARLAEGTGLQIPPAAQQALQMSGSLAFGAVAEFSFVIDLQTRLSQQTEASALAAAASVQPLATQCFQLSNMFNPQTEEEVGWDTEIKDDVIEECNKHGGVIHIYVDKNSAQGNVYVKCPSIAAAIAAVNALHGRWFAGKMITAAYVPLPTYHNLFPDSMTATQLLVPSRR
Chain of UniProt Q14493 (Q14493 whole entry, looked up): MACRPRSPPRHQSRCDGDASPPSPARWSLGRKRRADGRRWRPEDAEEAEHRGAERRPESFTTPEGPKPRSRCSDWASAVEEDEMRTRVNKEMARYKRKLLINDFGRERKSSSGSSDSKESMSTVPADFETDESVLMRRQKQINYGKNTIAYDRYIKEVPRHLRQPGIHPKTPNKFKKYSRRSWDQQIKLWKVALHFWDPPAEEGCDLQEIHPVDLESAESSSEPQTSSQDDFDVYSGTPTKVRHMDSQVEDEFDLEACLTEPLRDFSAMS
Chain of UniProt P46063 (P46063 whole entry, looked up): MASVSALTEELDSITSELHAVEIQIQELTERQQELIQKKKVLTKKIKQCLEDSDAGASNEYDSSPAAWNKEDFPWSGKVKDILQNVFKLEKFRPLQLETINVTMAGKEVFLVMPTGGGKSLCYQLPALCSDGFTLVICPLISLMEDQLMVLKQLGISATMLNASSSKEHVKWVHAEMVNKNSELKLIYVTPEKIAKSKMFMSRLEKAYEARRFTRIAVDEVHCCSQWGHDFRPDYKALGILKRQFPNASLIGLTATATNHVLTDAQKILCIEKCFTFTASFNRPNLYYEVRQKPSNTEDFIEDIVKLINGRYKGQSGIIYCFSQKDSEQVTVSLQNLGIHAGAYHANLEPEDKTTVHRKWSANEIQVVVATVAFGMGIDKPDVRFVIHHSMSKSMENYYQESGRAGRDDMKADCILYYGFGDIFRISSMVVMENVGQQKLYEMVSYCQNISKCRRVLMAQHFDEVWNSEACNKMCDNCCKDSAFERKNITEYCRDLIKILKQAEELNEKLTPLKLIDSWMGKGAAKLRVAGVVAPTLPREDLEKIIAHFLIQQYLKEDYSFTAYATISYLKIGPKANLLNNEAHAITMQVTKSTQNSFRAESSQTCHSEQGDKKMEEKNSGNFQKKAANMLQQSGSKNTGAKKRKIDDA
Chain of UniProt Q9UPN6 (Q9UPN6 whole entry, looked up): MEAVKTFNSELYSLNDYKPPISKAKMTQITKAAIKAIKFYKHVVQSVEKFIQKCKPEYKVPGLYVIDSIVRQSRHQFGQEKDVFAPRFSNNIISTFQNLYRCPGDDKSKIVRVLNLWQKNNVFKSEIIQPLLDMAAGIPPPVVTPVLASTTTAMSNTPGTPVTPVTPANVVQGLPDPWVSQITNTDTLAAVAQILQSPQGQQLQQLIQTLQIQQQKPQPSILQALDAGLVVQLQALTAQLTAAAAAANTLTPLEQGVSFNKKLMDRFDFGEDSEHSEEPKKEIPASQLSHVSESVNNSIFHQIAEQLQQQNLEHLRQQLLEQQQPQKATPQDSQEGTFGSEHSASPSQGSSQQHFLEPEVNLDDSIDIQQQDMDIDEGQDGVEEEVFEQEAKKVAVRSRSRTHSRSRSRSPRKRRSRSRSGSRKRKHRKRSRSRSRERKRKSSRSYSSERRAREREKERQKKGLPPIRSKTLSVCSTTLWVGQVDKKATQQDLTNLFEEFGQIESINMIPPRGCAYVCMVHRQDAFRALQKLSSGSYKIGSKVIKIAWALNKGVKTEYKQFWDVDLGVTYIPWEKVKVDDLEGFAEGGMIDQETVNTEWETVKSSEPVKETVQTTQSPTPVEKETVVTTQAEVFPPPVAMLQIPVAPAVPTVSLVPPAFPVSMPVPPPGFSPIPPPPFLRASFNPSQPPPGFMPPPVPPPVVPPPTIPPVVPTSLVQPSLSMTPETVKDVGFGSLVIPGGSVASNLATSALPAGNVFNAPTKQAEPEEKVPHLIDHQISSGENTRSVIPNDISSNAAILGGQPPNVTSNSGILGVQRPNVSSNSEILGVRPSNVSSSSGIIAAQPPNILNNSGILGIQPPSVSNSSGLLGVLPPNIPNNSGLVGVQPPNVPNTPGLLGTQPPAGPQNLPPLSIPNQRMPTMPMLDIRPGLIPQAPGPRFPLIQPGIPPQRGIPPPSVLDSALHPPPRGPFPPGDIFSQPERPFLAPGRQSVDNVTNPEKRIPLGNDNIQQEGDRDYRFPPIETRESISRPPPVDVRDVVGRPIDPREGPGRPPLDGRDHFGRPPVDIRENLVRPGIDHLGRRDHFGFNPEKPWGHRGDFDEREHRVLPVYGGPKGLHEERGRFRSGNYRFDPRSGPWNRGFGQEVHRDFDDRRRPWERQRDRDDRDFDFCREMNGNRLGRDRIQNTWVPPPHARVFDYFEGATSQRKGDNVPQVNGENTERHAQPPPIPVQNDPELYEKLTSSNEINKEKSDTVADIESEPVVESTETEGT
Chain of UniProt Q8N0T1 (Q8N0T1 whole entry, looked up): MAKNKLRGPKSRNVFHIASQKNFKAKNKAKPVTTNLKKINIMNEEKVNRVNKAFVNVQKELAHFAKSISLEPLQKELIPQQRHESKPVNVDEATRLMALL

Compound in the first assay: CN(CCOC1=CC=C(C=C1)C[C@H]2C(=O)NC(=O)S2)C3=CC=CC=N3 (racemic) [rosiglitazone]
As to the kind of experiment: log2 fold change, soluble protein after heating vs DMSO (PISA); higher = thermal stabilisation; K562 cells, 10 uM, 30 min; active = over 0.2 and 3.5 SD of the protein, either way, in both replicates (recomputed). A digest of the protocol: (§1)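 K562 cells at 2×10^6 cells/mL were treated with 10 μM compound for 30 min. Aliquots were heated for 3 min across 48°C-58°C, pooled, and extracted in PBS with 0.5% NP-40 at 4°C; soluble protein was the supernatant after 21,000xg for 90 min. Soluble protein was quantified by TMTpro 16plex LC-MS/MS with channel sums equalised, and reported as log2 fold change in thermal stability against DMSO controls, with values from duplicates.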
As for SCAMP2 (UniProt H3BUB6), the log2 fold change was -0.034 (inactive).
The same measure, in the same setting: in the case of SCG3 (UniProt Q8WXD2) it was -0.027 (inactive); in that of RCOR3 isoform 3 (UniProt Q9P2K3), 0.037 (inactive); in that of SAMD4B (UniProt Q5PRF9), -0.008 (inactive).
Still for that read-out and setting: the figure for SCAF8 isoform 2 (UniProt Q9UPN6) is 0.091 (inactive); for RBM48 isoform 2 (UniProt Q5RL73) it is 0.006 (inactive); for SASH1 (UniProt O94885) it is 0.044 (inactive).
Same read-out and setting: the figure for SCAMP2 (UniProt O15127) is -0.043 (inactive); for RBBP6 (UniProt Q7Z6E9) it is 0.014 (inactive); for RAF1 isoform 2 (UniProt P04049) it is 0.042 (inactive).
As to RPS6KA3 (UniProt P51812), the log2 fold change was 0.052 (inactive).
For RBM39 (UniProt Q14498), the log2 fold change is 0.025 (inactive).
Still for that read-out and setting: the figure for RPAIN isoform 8 (UniProt Q86UA6) is -0.021 (inactive); for RALY (UniProt Q9UKM9) it is -0.134 (inactive).
On the same count and under the same terms, in the case of ROCK1 (UniProt Q13464) it was 0.042 (inactive); in that of RECQL (UniProt P46063), 0.032 (inactive).
For SH3GLB2 (UniProt Q9NR46), the log2 fold change is 0.041 (inactive).
Same read-out and setting: the figure for RAB9A (UniProt P51151) is 0 (inactive); for RAD50, A0A494C0Y7 it is -0.001 (inactive); for SLBP (UniProt Q14493) it is -0.048 (inactive).
Turning to SERINC1 (UniProt Q9NRX5), the log2 fold change is -0.051 (inactive).
On the same count and under the same terms, the figure for RAB3IL1 (UniProt E9PK89) is 0.017 (inactive); for RAP2C (UniProt Q9Y3L5) it is -0.045 (inactive).
In the case of SCO2 (UniProt O43819), the log2 fold change is 0.034 (inactive).
On the same count and under the same terms, in the case of RETSAT (UniProt Q6NUM9) it was 0.042 (inactive); in that of SEC31A (UniProt O94979), 0.018 (inactive); in that of RBIS (UniProt Q8N0T1), -0.008 (inactive).
For SLC12A9 (UniProt Q9BXP2), the log2 fold change is 0.034 (inactive).
Still for that read-out and setting: the figure for RNF167 (UniProt Q9H6Y7) is -0.019 (inactive).
For RCOR1 (UniProt Q9UKL0), the log2 fold change is 0.077 (inactive).
With SEC24A (UniProt O95486), the log2 fold change was 0.051 (inactive).

Compound in the next assay: CN1C2=C(C3=C1C(=O)N(N=C3)CC4=CC(=CC=C4)N)SC(=C2)S(=O)C
The assay is described as above. A digest of the protocol: as §1
Turning to SCAMP2 (UniProt H3BUB6), the log2 fold change is 0.064 (inactive).
On to SIK3 (UniProt H0Y4E8), for which the log2 fold change was -0.019 (inactive).
Still for that read-out and setting: the figure for SCG3 (UniProt Q8WXD2) is -0.116 (inactive).
Take RCOR3 isoform 3 (UniProt Q9P2K3): the log2 fold change is 0.02 (inactive).
Still for that read-out and setting: the figure for SAMD4B (UniProt Q5PRF9) is 0.089 (inactive); for SCAF8 isoform 2 (UniProt Q9UPN6) it is -0.045 (inactive).
For the target SASH1 (UniProt O94885), the log2 fold change is 0.054 (inactive).
SCAMP2 (UniProt O15127): the log2 fold change is -0.006 (inactive).
Take RAF1 isoform 2 (UniProt P04049): the log2 fold change is -0.129 (inactive).
On the same count and under the same terms, in the case of RPS6KA3 (UniProt P51812) it was -0.043 (inactive); in that of RBM39 (UniProt Q14498), 0.071 (inactive); in that of RPAIN isoform 8 (UniProt Q86UA6), -0.044 (inactive).
The same measure, in the same setting: the figure for RALY (UniProt Q9UKM9) is 0.358 (inactive); for ROCK1 (UniProt Q13464) it is 0.031 (inactive).
Turning to RECQL (UniProt P46063), the log2 fold change was -0.076 (inactive).
Turning to SH3GLB2 (UniProt Q9NR46), the log2 fold change is 0.016 (inactive).
On to RAB9A (UniProt P51151), for which the log2 fold change is -0.034 (inactive).
Take RAD50, A0A494C0Y7: the log2 fold change is 0.097 (inactive).
On the same count and under the same terms, the figure for SH2D1B (UniProt O14796) is 0.235 (inactive); for SLBP (UniProt Q14493) it is 0.113 (inactive).
The same measure, in the same setting: the figure for SERINC1 (UniProt Q9NRX5) is -0.194 (inactive); for RAP2C (UniProt Q9Y3L5) it is -0.105 (inactive); for SCO2 (UniProt O43819) it is -0.014 (inactive).
Still for that read-out and setting: in the case of RUFY3 isoform 3 (UniProt Q7L099) it was -0.015 (inactive).
For RETSAT (UniProt Q6NUM9), the log2 fold change was -0.011 (inactive).
SEC31A (UniProt O94979): the log2 fold change was 0.051 (inactive).
The same measure, in the same setting: the figure for RBIS (UniProt Q8N0T1) is 0.026 (inactive); for SLC12A9 (UniProt Q9BXP2) it is -0.075 (inactive).
On the same count and under the same terms, the figure for RNF167 (UniProt Q9H6Y7) is 0.05 (inactive); for RCOR1 (UniProt Q9UKL0) it is -0.024 (inactive).
The same measure, in the same setting: the figure for SEC24A (UniProt O95486) is -0.054 (inactive).

Compound in a further assay: CN1CCC(CNc2ccc3ncc(-c4cccc(OC(F)(F)F)c4)n3n2)CC1
The description is as above. In a few lines:
as §1
Take SIK3 (UniProt H0Y4E8): the log2 fold change was -0.071 (inactive).
The same measure, in the same setting: the figure for SCG3 (UniProt Q8WXD2) is 0.6 (active).
Turning to RCOR3 isoform 3 (UniProt Q9P2K3), the log2 fold change is -0.011 (inactive).
Same read-out and setting: in the case of SAMD4B (UniProt Q5PRF9) it was -0.308 (inactive).
SCAF8 isoform 2 (UniProt Q9UPN6): the log2 fold change is 0.015 (inactive).
The same measure, in the same setting: the figure for RBM48 isoform 2 (UniProt Q5RL73) is 0.114 (inactive); for SASH1 (UniProt O94885) it is -0.29 (inactive); for SCAMP2 (UniProt O15127) it is -0.1 (inactive).
On the same count and under the same terms, the figure for RBBP6 (UniProt Q7Z6E9) is -0.014 (inactive).
Still for that read-out and setting: the figure for RAF1 isoform 2 (UniProt P04049) is -0.222 (inactive).
As for RPS6KA3 (UniProt P51812), the log2 fold change was -0.192 (inactive).
For RBM39 (UniProt Q14498), the log2 fold change was -0.045 (inactive).
With RALY (UniProt Q9UKM9), the log2 fold change was 0.092 (inactive).
Consider ROCK1 (UniProt Q13464), for which the log2 fold change is 0.096 (inactive).
Same read-out and setting: the figure for RECQL (UniProt P46063) is 0.058 (inactive); for SH3GLB2 (UniProt Q9NR46) it is -0.254 (inactive); for RAB9A (UniProt P51151) it is -0.252 (active).
On to RAD50, A0A494C0Y7, for which the log2 fold change is 0.04 (inactive).
Regarding SH2D1B (UniProt O14796), the log2 fold change is -0.174 (inactive).
Regarding SLBP (UniProt Q14493), the log2 fold change was -0.291 (active).
On the same count and under the same terms, the figure for RAB3IL1 (UniProt E9PK89) is -0.342 (inactive); for RAP2C (UniProt Q9Y3L5) it is 0.173 (inactive).
The same measure, in the same setting: the figure for SCO2 (UniProt O43819) is -0.187 (inactive).
The same measure, in the same setting: the figure for RUFY3 isoform 3 (UniProt Q7L099) is -0.048 (inactive).
Take RETSAT (UniProt Q6NUM9): the log2 fold change was 0.053 (inactive).
With SEC31A (UniProt O94979), the log2 fold change is -0.11 (inactive).
Same read-out and setting: the figure for RBIS (UniProt Q8N0T1) is -0.034 (inactive); for SLC12A9 (UniProt Q9BXP2) it is -0.136 (inactive); for RNF167 (UniProt Q9H6Y7) it is -0.097 (inactive).
Still for that read-out and setting: the figure for RCOR1 (UniProt Q9UKL0) is -0.037 (inactive); for SEC24A (UniProt O95486) it is -0.029 (inactive).
